# Assay outcomes as filed in PubChem BioAssay.
# Compounds with a hit are over-represented: about 1.5% of the library has one in this group of screens.
# Cdc25B inh – human M-phase inducer phosphatase 2 inhibition. recombinant Cdc25B, OMFP fluorescence Ex485/Em525. inhibition, %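 (compounds tested at 10 µM final in the well)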. hit rate 0.1% among 65,000; in the data active means inhibition above about 50%
# SKBR3 24h inh – SK-BR-3 proliferation inhibitors; viability, % at 10 µM; AID 847; SK-BR-3 viability, CellTiter-Glo ATP luminescence, 24 h; stronger effect = lower value; hit rate 0.47% among 41,000;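 active means viability at or below the median of all test compounds minus 3 SD, in both replicates if run twice, cut at about 45% in these data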;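 further: 100% = median untreated cell wells and 0% = median positive control drug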
# Her2 expr inh – inhibitors of human Her2 kinase expression; SKBR-3 HER2 protein level, AlphaScreen, 18-24 h; stronger effect = lower value; hit rate 0.69% among 65,000; P04626; HER2 level % of control, % at 10 µM; AID 645;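 active means HER2 level under 5% of the carrier-only control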;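 further: 100% = DMSO carrier and 0% = 500 nM PU-H71 HSP90 inhibitor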
# DUSP1 inh – blocks human MKP-1 phosphatase activity; P28562; recombinant MKP-1, OMFP hydrolysis fluorescence; inhibition, %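 (compounds tested at a single concentration somewhere between 10 and 100 µM)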; hit rate 0.15% among 65,000;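 active means inhibition above about 50%, limit read from the data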;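 further: 0% = DMSO max control wells and 100% = wells with enzyme stopped by NaOH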
# Target sequence (P28562 whole entry, looked up): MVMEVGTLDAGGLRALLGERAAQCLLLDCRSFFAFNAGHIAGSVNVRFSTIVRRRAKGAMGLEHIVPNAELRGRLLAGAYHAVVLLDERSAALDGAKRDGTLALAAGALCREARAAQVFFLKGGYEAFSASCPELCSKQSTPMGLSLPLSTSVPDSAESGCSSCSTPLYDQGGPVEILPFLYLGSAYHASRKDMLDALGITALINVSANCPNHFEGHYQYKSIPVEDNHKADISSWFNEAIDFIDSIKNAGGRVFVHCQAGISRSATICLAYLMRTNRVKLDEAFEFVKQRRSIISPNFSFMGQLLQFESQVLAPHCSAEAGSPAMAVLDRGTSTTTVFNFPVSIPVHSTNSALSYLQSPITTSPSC
# Hsp90 block – displaces geldanamycin probe from tumor Hsp90; inhibition, % at 30 µM; hit rate 0.35% among 64,000; P07900; NCI-N417 lysate Hsp90, Cy3B-geldanamycin FP displacement;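 active means inhibition above 50%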;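 further: 0% = tracer plus lysate wells and 100% = tracer alone without lysate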
# * marks the source's active call; other numbers are inactive results; . = not tested or not shown.
SMILES,Cdc25B inh,SKBR3 24h inh,Her2 expr inh,DUSP1 inh,Hsp90 block
Cn1c(CSc2ncccn2)nnc1SCC(=O)N1CCCc2ccccc21,-11.5,23.8*,127.7,7.3,0.9
N#C/C(=C\c1ccc(O)c(O)c1)C(=O)Nc1ccccc1,.,.,.,.,83.2*
CCC(=O)Nc1c(C#N)c2nc3ccccc3nc2n1-c1ccc(C)cc1,8.5,87.3,44.3,-18.1,-2.5
CCCc1cc(-c2[nH]ncc2-c2ccc3c(c2)OCCCO3)c(O)cc1O,2.1,85.1,9.8,38.1,77.8*
Cc1ccc2[nH]c(C)c(CN(C)C3CCN(C)CC3)c(=O)c2c1,-7.5,25.6*,86.6,4.5,2.6
CN(C(=O)COc1cc(=O)n(C)c2ccccc12)c1ccc(Br)cc1,-8.3,.,86.6,4.3,-0.8
Cc1ccc2nc(Nc3ccccc3)c(/C=N/O)c(=O)n2c1,5.2,.,-25.1*,23.3,2.2
Cc1nc(NCCCn2ccnc2)c2ccccc2n1,-3.9,.,72.8,6.6,-3.0
O=C1c2ccccc2-c2ncnc3cccc1c23,2.0,114.2,111.8,8.0,3.0
O=c1[nH]c(C2CCCN(S(=O)(=O)c3ccccc3)C2)nc2c1nnn2Cc1ccccc1F (stereo unspecified),16.8,31.2*,53.5,24.1,4.4
CC12CCCCC1(O)[N+](=O)C1=C(CCCC1)N2[O-] (stereo unspecified),0.3,63.9,-17.4*,5.5,1.4
CCN1/C(=C/C(=O)c2ccco2)Sc2ccccc21,-12.5,.,-0.5*,1.3,-16.4
CC12CCC(C(=O)N3CCc4ccccc43)(CC1=O)C2(C)C (stereo unspecified),-10.5,94.4,90.0,4.5,-4.8
CC12CC(NC(=O)N1c1cccc(C(=O)N3CCN(c4ccccc4)CC3)c1)c1ccccc1O2 (stereo unspecified),-0.8,.,75.5,-5.3,1.3
Brc1cccc(-c2nnc(-c3ccccc3)o2)c1,-5.1,.,51.4,11.6,-1.7
Cc1nc2ccc(S(=O)(=O)NC(C(=O)NCc3ccco3)C(C)C)cc2s1 (stereo unspecified),60.4*,.,89.8,13.1,-3.1
Cc1nc2ccc(NC(=O)NCc3ccco3)cc2s1,-7.4,98.3,100.1,3.7,-8.1
COCCCNC(CC(=O)Nc1ccc(N(C)C)cc1)C(=O)O (stereo unspecified),-11.7,111.3,98.0,-9.3,-1.2
CCn1c(Oc2ccc(Oc3ncc(Cl)cc3Cl)cc2)nc2c1c(=O)n(C)c(=O)n2C,-3.5,56.8,122.6,-8.2,1.2
CC(NC(=O)CC(O)(C(F)(F)F)C(F)(F)F)c1ccccc1 (stereo unspecified),-9.0,86.6,.,-5.0,-0.8
O=C(CSc1nc2cc(Cl)ccc2s1)c1ccco1,-22.2,71.5,-1.4*,-0.1,.
CN(C)S(=O)(=O)c1ccc(S(=O)(=O)N(Cc2ccccn2)Cc2ccco2)cc1,-4.1,102.1,89.8,10.9,3.6
CCCCn1c(SCC(=O)Nc2cc(NC(=O)c3ccco3)ccc2C)nc2ccccc2c1=O,4.0,84.3,-15.9*,36.0,-6.0
CCN(CC)C(=O)c1csc(Nc2ccc(C)cc2)n1,-15.3,38.2*,-19.6*,-3.6,0.2
CCCc1cc2c(cc1NS(=O)(=O)c1ccc(CCNC(C)=O)cc1)OCO2,5.9,.,90.8,0.3,57.0*
SMILES,Cdc25B inh,SKBR3 24h inh,Her2 expr inh,DUSP1 inh,Hsp90 block
CC(C)(C)NCC(O)COc1cccc2c1C[C@H](O)[C@H](O)C2 (stereo partly specified),100.2*,102.8,76.3,-15.6,-0.4
CC1CC(C)CN(CC(=O)N2CCc3[nH]c4ccccc4c3C2)C1 (stereo unspecified),-4.0,42.9*,117.3,-10.0,-5.2
NCCC1CCCC(CCN)N1 (stereo unspecified),.,.,.,.,-1.8
CSc1nnc(N(CCC#N)CCC#N)s1,5.3,106.2,121.6,-12.8,-1.2
CCOC(=O)N1CCN(C(=O)c2ccc(C)c(S(=O)(=O)Nc3cccc(C)c3C)c2)CC1,2.5,87.8,80.2,5.3,-0.4
COc1ccc(S(=O)(=O)n2nc(OC(=O)c3ccccc3Br)cc2N)cc1,-15.4,97.0,125.6,-1.4,-1.7
CCC(=O)NC1(C(F)(F)F)C(=O)Nc2c1c(=O)n(C)c(=O)n2C (stereo unspecified),60.2*,86.2,89.7,3.6,-1.7
CCN1C(=O)CC(C(=O)Nc2ccc(F)cc2)SC1=Nc1ccc2c(c1)OCO2 (stereo unspecified),1.8,.,-27.4*,3.5,8.5
O=S(=O)(C/C(=C/CO)S(=O)(=O)c1ccccc1)c1ccccc1,-1.2,154.0,-21.3*,-14.0,0.9
O=c1onc2cnc3ccccc3n12,.,.,.,.,21.6
COc1cccc(NC(=O)N2CCN(Cc3nc4ccccc4c(=O)[nH]3)CC2)c1,-11.3,81.3,81.5,4.6,0.8
C[C@@H](NC(=O)/C(C#N)=C/c1ccc(O)c(O)c1)c1ccccc1,.,.,.,.,77.1*
Cc1ccc(S(=O)(=O)N2CCC(C(=O)N[C@@H](C)C(=O)Nc3ccc4c(c3)OCO4)CC2)cc1,1.8,79.8,69.9,-15.7,65.0*
NCC(O)C1CCCCCCC1 (stereo unspecified),.,.,.,.,-0.5
O=C1c2oc3ccccc3c(=O)c2C(c2ccc(Br)cc2)N1c1ncccn1 (stereo unspecified),0.8,89.5,87.2,-14.4,-7.3
O=C(O)c1ccc2c3c(ncnc13)-c1ccccc1C2=O,-0.8,43.8*,-15.9*,-10.0,89.5*
CCOC(=O)N1CCN(CCC(=O)c2ccc(Cl)cc2)CC1,-4.0,.,-6.8*,0.6,-0.9
CCNC(=O)C1OC(n2cnc3c(NCc4ccccc4)ncnc32)C(O)C1O (stereo unspecified),.,.,.,.,3.8
CCc1ccc(NC(=O)CS(=O)CC(=O)NCC2OCCc3ccccc32)cc1 (stereo unspecified),-10.3,77.0,74.4,1.6,-2.0
Cc1cccc(N2CCN(C(=O)CCn3c(=O)[nH]c4ccccc4c3=O)CC2)c1C,-25.4,.,99.0,19.4,-0.7
C[C@@H]1C(=O)NC2=Nc3cccc(Cl)c3CN21,.,.,.,.,1.5
COC(=O)[C@H](C)NC(=O)Nc1ccc(Oc2ccccc2)cc1,2.2,86.6,74.2,-10.3,-0.3
Cc1nn2c(-c3cccc(NC(=O)c4ccco4)c3)nnc2c2ccccc12,-11.2,74.4,73.9,51.0*,-9.4
CC(=O)[C@]1(O)Cc2c(O)c3c(c(O)c2[C@@H](O[C@H]2C[C@H](N)[C@H](O)[C@H](C)O2)C1)C(=O)c1ccccc1C3=O,.,.,.,.,155.7*
COC(=O)c1cc(NC2c3ncccc3C(=O)N2Cc2ccccc2)cc(C(=O)OC)c1 (stereo unspecified),-27.1,.,86.0,32.2,2.0
Oc1ccc(N=Cc2ccc(-c3cccs3)s2)cc1,-3.3,.,-22.4*,-16.3,13.1
